Reference: the supplement of paper PMC6555819

How the values were obtained:
Assay in all cases: PBM binding z-score (relative to random genomic background probes); higher = stronger binding; sequences stand for … in GC…GCGATTGACAGCGTAGAATGAAGG
[1] = tested on: PPARg:RXRa DBDmut IVT, anti-RXR (DBD mutation: RXRa K156A/R161A, NR concentration 270 nM, RXRa partner concentration 90 nM)
How it was run: (§1)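 Binding z-scores were set against random background probes. The data came from custom Agilent 4×180K protein-binding microarrays carrying double-stranded probes with 34-nt variable regions, incubated 1 h with ligand-free nuclear receptor dimers. Partner-specific antibodies detected binding, and scanned fluorescence was regression-normalized.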

[2] = tested on: PPARg:RXRa IVT, anti-PPARg (NR concentration 270 nM, RXRa partner concentration 90 nM)
How it was run: as §1

[3] = tested on: PPARg DBDmut:RXRa IVT, anti-PPARg (DBD mutation: PPARg1 K132A/R137A, NR concentration 270 nM, RXRa partner concentration 90 nM)
How it was run: as §1

[4] = tested on: PPARg DBDmut IVT, anti-PPARg (DBD mutation: PPARg1 K132A/R137A, NR concentration 270 nM)
How it was run: as §1

[5] = tested on: PPARg homodimer (NR concentration 180 nM)
How it was run: as §1

[6] = tested on: PXR:RXRa (NR concentration 270 nM, RXRa partner concentration 90 nM)
How it was run: as §1

[7] = tested on: PXR homodimer (NR concentration 270 nM)
How it was run: as §1

[8] = tested on: RARa:RXR (NR concentration 270 nM, RXRa partner concentration 90 nM)
How it was run: as §1

[9] = tested on: RARa homodimer (NR concentration 270 nM)
How it was run: as §1

[10] = tested on: RARb:RXRa (NR concentration 270 nM, RXRa partner concentration 90 nM)
How it was run: as §1

| Sequence | PBM binding z-score [1] | PBM binding z-score [2] | PBM binding z-score [3] | PBM binding z-score [4] | PBM binding z-score [5] | PBM binding z-score [6] | PBM binding z-score [7] | PBM binding z-score [8] | PBM binding z-score [9] | PBM binding z-score [10] |
| --- | --- | --- | --- | --- | --- | --- | --- | --- | --- | --- |
| ACTAGCAGGCCAAGTATGGGTCACTCAAACAAAG | 1.16 | 1.82 | -0.278 | -0.249 | 0.52 | 0.911 | -0.49 | 1.85 | -0.747 | 1.58 |
| ATACCAAGGTGATCGTGAGGTCGTTGTTACTAAC | 0.34 | 1.36 | 0.414 | 0.123 | 1.05 | 2.84 | 1.29 | 2.11 | 0.23 | 1.3 |
| TAGCCTAGGTCATTGGTCCAGTATAGTACGCATC | 2.05 | 2.93 | 0.413 | 0.614 | 1.51 | 1.76 | 0.043 | 2.39 | 0.179 | 3.58 |
| ATCGAAAGGTCGAGGTTAGTATAGAGAAAGGGAA | 0.147 | 1.68 | 0.823 | 1.11 | 3.22 | 2.65 | 0.569 | 3.81 | 1.39 | 4.09 |
| TTACCAAGGTGAGCTAAGGTCGTTGATCCAACTC | 1.04 | 1.93 | -0.698 | -0.173 | 0.0568 | 4.6 | 0.308 | 2.41 | -1.25 | 1.91 |
| ATATGTAGGTTATCGGGTCCTTCAGTTTGCGCAT | 6.92 | 6.98 | 2.02 | 2.6 | 1.69 | 0.963 | 0.468 | 0.74 | 0.677 | 0.829 |
| CGTCCAAGGTCAGAGACGTCAGTGAATGCCGAGT | 2.2 | 1.74 | -0.306 | -0.0249 | 1.43 | 2.14 | 0.599 | 2.75 | 0.197 | 4.37 |
| AGAATGTGGTTATTAAGATCAGGGAATTGCGGTC | 0.321 | 0.232 | 0.301 | 1.09 | 1.35 | -0.0244 | 0.763 | 0.105 | 1.37 | 0.11 |
| GCTTACGGGGCAAAGGTTATAGCATGAATAGAAT | 3.33 | 4.27 | 0.825 | 1.35 | 2.67 | 2.99 | 0.0717 | 4.63 | 0.155 | 2.32 |
| CGTCCAAGGTCAGAGAGCTCAGTGAATGCCGAGT | 2.67 | 1.84 | -0.717 | -0.346 | 1.67 | 2.14 | 0.855 | 2.37 | 0.367 | 4.6 |
| CGAACTAGGTCAGAACCGGACAGTGAAGGATGAT | 7.36 | 7.01 | 0.829 | -0.265 | 0.564 | 0.339 | -0.0754 | 0.679 | -0.208 | 2.85 |
| GCGACTGTGGCAAAGCAGGTTACCATAAGGTTGG | 0.686 | 0.528 | -0.512 | -1.16 | -0.377 | -0.184 | -0.793 | -0.0448 | -0.9 | -0.0264 |
